Assay results as given in PubChem BioAssay (NCATS).
Records with an inconclusive call do not appear. The source made the active and inactive calls. The call rests on the fitted dose curve; in most records, active means well fitted curve in either direction with a large enough effect (not every such curve was filed as active); inconclusive means small, poorly fitted or top-dose-only effect, or another doubt; inactive means flat fitted curve, though single readings scatter.

Assay: AP1 Signaling Pathway (AID 357)
Details: ME-180 (cervical carcinoma) AP-1-bla reporter, EGF-induced, beta-lactamase ratio, 5 h; at 17.2 µM (top of the series) unless noted
How it was run: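 In this screen, ME-180 cells in Opti-MEM with 0.5% dialyzed FBS received EC50 EGF and compound titrations for 5 h. AP-1 reporter beta-lactamase was detected via CCF4 ratio, giving AC50 for positive and negative modulators.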
On the % scale 0 is the no-effect control and ±100 the full control effect.

Activity change, negative = inhibition, inactive:
NC(=O)C1CCN(CCC(=O)Nc2ccc(Br)cc2)CC1 11.3%, COc1cccc(N2C(=O)C(O)=C(C(C)=O)C2c2ccc(OC)c(OC)c2)c1 (configuration not stated) -12.6%, COc1ccc(Cn2c(CCCO)nc3ccccc32)cc1OC -8.44%, Cc1nc(SCC(=O)Nc2ccc3c(c2)OCO3)c(C#N)c2c1CCCC2 -14.5%, COc1ccc2c(c1)[nH]c1c(=O)n(CC3CCCO3)cnc12 (configuration not stated) -4.81%, C=CCOC(=O)C1=C(C)NC(SCC(=O)N(CC)CC)=C(C#N)C1c1ccco1 (configuration not stated) -27.3%, CCCC1C(c2ccc(OC)cc2)C(C#N)(C#N)C2(C#N)CC1(N)NC2=O (configuration not stated) 7.74%, CC1CN(c2oc(-c3ccccc3Cl)nc2C#N)CC(C)O1 (configuration not stated) 6.37%, C=CCOC(=O)C1=C(C)OC(N)=C(C#N)C1c1ccoc1 (configuration not stated) 21.2%, N#Cc1nc(COc2ccc(Br)cc2)oc1NCCN1CCOCC1 -17.9%, CCOC(=O)c1cc2c(=O)n3cccc(C)c3nc2n(Cc2cccnc2)c1=N 13.7%, O=S(=O)(c1ccccc1)N(CC(O)CN1CCCCC1)c1ccccc1 (configuration not stated) -4.48%, O=C(c1cccc(Cl)c1)N1CCN(C(=O)c2ccccc2F)CC1 -14.3%, O=C1C=C(O)CC(c2cccs2)C1 (configuration not stated) -0.0121%, CC(=O)C1=C(O)C(=O)N(Cc2cccnc2)C1c1ccccc1Cl (configuration not stated) 3.06%, N#Cc1nc(-c2cccs2)oc1NCCN1CCOCC1 -3.9%, CC(C)CC(C(=O)O)C(C)CC(=O)Nc1ccn(-c2ccccc2)n1 (configuration not stated) -9.05%, COc1cccc(/C=C2/CN(C)CC3=C2OC(N)=C(C#N)C3c2cccc(OC)c2)c1 (configuration not stated) -20.4%, COc1ccc(OC)c(C2/C(=C(/O)c3cnn(-c4ccccc4)c3C)C(=O)C(=O)N2CCN(C)C)c1 (configuration not stated) 0.346%, COC(=O)c1ccccc1NC(=O)C1COc2ccccc2O1 (configuration not stated) -7.17%, Cc1cccc(OCC(=O)NCC(=O)n2nc(C)cc2C)c1 2.67%, Cn1c(N)c(C#N)c(C#N)c1-c1ccccc1 -21.2%

Assay: NFAT Signaling Pathway (AID 444);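 further: carbachol stimulus at about its EC50 of 1 µM final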
Details: Jurkat NFAT-bla M1, carbachol, beta-lactamase ratio, 5 h; at 17.2 µM (top of the series) unless noted
How it was run: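 Jurkat cells with NFAT-driven β-lactamase reporter and co-expressed M1 receptor, stimulated with carbachol (final 1 uM, ~EC50), compound titration, 5 h at 37 °C. CCF4 loaded 1 h at RT; 460/530 nm ratio gave %activity and AC50.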

Activity change, negative = inhibition, inactive:
COC(=O)c1c(-n2cnnn2)sc(C)c1C 2.79%, Clc1ccc2nc(CSc3nc4ccccc4o3)cn2c1 1.67%, COC(=O)C(C)Sc1nc2c(c(=O)n(C)c(=O)n2C)n1CCC(C)C (configuration not stated) 7.85%, CCOC(=O)CC1=NC(=O)CS1 0.359%, Cc1cc(COc2ccccc2OCCN2CCN(C)CC2)no1 -13.9%, S=c1[nH]nc(-c2ccco2)n1Cc1ccccc1 3.89%, CC1(C)CC(=O)C(C=NCCN2CCN(C(=O)C34CC5CC(CC(C5)C3)C4)CC2)=C(O)C1 9.88%, Cc1cc(C)nc(CC(N)=O)n1 4.47%, CN(C)c1ccc(C2C3C(=O)N(c4ccc(C(=O)O)cc4)C(=O)C3ON2c2ccccc2)cc1 (configuration not stated) 17.3%, C=CCNc1sc(C(=O)C2CC2)c(N)c1C#N 4.81%, O=C(NCCCN1CCOCC1)C1(c2ccccc2)CCOCC1 -0.629%, CCOc1ccc(-n2c3nc4ccccc4nc3c3c(=O)n(Cc4ccco4)cnc32)cc1 -9.2%, Nc1nnnn1/N=C/c1ccccn1 -4.47%, CCN(CC)c1ncc(C)c(=O)[nH]1 2.65%, OCCNC1=NCCN1 3.37%, O=C(OCCN1CCOCC1)c1ccc(OCCN2CCOCC2)cc1 -7.8%, COc1ccc2cnn(-c3ccccc3C)c(=O)c2c1OC -6.03%, Cc1c(/C(O)=C2/C(=O)C(=O)N(CCN3CCOCC3)C2c2cccnc2)cnn1-c1ccccc1 (configuration not stated) -1.03%, NC(=O)C1CCN(CCC(=O)Nc2ccc(Br)cc2)CC1 -28.6%, COc1cccc(N2C(=O)C(O)=C(C(C)=O)C2c2ccc(OC)c(OC)c2)c1 (configuration not stated) 9.05%, COc1ccc(Cn2c(CCCO)nc3ccccc32)cc1OC 3.22%, Cc1nc(SCC(=O)Nc2ccc3c(c2)OCO3)c(C#N)c2c1CCCC2 -1.28%, COc1ccc2c(c1)[nH]c1c(=O)n(CC3CCCO3)cnc12 (configuration not stated) 16.4%, C=CCOC(=O)C1=C(C)NC(SCC(=O)N(CC)CC)=C(C#N)C1c1ccco1 (configuration not stated) 6.04%, CCCC1C(c2ccc(OC)cc2)C(C#N)(C#N)C2(C#N)CC1(N)NC2=O (configuration not stated) -5.15%, CC1CN(c2oc(-c3ccccc3Cl)nc2C#N)CC(C)O1 (configuration not stated) -6.23%, C=CCOC(=O)C1=C(C)OC(N)=C(C#N)C1c1ccoc1 (configuration not stated) -14.1%, N#Cc1nc(COc2ccc(Br)cc2)oc1NCCN1CCOCC1 10.5%, CCOC(=O)c1cc2c(=O)n3cccc(C)c3nc2n(Cc2cccnc2)c1=N -26.5%, O=S(=O)(c1ccccc1)N(CC(O)CN1CCCCC1)c1ccccc1 (configuration not stated) -23%, O=C(c1cccc(Cl)c1)N1CCN(C(=O)c2ccccc2F)CC1 0.199%, O=C1C=C(O)CC(c2cccs2)C1 (configuration not stated) -1.83%, CC(=O)C1=C(O)C(=O)N(Cc2cccnc2)C1c1ccccc1Cl (configuration not stated) 3.26%, N#Cc1nc(-c2cccs2)oc1NCCN1CCOCC1 -7.03%, CC(C)CC(C(=O)O)C(C)CC(=O)Nc1ccn(-c2ccccc2)n1 (configuration not stated) 6.76%, COc1cccc(/C=C2/CN(C)CC3=C2OC(N)=C(C#N)C3c2cccc(OC)c2)c1 (configuration not stated) -0.393%, COc1ccc(OC)c(C2/C(=C(/O)c3cnn(-c4ccccc4)c3C)C(=O)C(=O)N2CCN(C)C)c1 (configuration not stated) 4.77%, COC(=O)c1ccccc1NC(=O)C1COc2ccccc2O1 (configuration not stated) -19.3%, Cc1cccc(OCC(=O)NCC(=O)n2nc(C)cc2C)c1 12.1%, Cn1c(N)c(C#N)c(C#N)c1-c1ccccc1 4.54%
